Compound activity as filed in PubChem BioAssay.
Compounds with a hit are over-represented: about 22% of the library has one in this group of screens.
LmPK inh = inhibitors of Leishmania mexicana pyruvate kinase; Q27686; purified LmPK, Kinase-Glo ATP luminescence, 1 h; Potency, µM (titrated, usually from 57.5 µM), most hits filed as inhibitors; actives 0.37% (n = 290,000); AID 1721
Target sequence (Q27686 whole entry, looked up): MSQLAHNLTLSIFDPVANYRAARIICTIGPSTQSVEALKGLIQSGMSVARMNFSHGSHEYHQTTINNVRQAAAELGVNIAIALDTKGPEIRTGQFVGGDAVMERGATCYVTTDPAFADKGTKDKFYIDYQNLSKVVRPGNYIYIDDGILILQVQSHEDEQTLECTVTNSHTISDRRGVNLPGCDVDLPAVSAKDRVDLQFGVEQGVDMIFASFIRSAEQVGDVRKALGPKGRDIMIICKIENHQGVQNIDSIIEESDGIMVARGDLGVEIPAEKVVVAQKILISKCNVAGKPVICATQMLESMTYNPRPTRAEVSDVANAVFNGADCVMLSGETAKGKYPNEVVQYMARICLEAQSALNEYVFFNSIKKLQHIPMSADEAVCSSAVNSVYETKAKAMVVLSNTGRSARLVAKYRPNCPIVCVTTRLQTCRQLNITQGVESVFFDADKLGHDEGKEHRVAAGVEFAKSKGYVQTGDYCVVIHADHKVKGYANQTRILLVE
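Screened at intermediate enzyme activity to detect both inhibitors and activators: LmPK at 0.1 nM, with a 0.5 nM enzyme column as activation reference. PEP 0.5 mM, ADP 0.1 mM; ATP detected by luminescence after 1 h.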
Pf growth 96h = inhibits malaria parasite growth, 96 h; Potency, µM (top dose mostly 28.7 µM), most hits filed as inhibitors; P. falciparum luciferase reporter growth, 96 h; actives 6.9% (n = 320,000)
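Two-generation exposure (96 h) targets delayed-death phenotype. Reporter parasites carrying integrated firefly luciferase, in red cells at 2% hematocrit and 0.05% parasitemia final, kept at 37 C, 5% CO2; luminescence loss indicates inhibition.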
Shiga inhibitor = Shiga toxin inhibition | Vero cells, Shiga toxin protein synthesis inhibition reporter | inhibition, % at 38.7 µM | actives 9.2% (n = 290,000) | AID 2315; in the data active = inhibition mostly above about 28%, no sharp cut-off; inactive = mostly below about 43%
Cycloheximide cs = counter-screen hit for Shiga toxin inhibitors, cycloheximide | cell reporter, cycloheximide protein synthesis inhibition counterscreen | max response, % | actives 12% (n = 300,000); in the data active = max response mostly above about 13%, no sharp cut-off; inactive = mostly below about 14%; also: read at 38.3 µM for the half of the compounds with a filed dose
Pf growth 48h = P. falciparum growth inhibition at 48 hours (one generation). P. falciparum luciferase growth in erythrocytes, 48 h. Potency, µM (series often up to 28.7 µM), hits mostly inhibitors. actives 5.9% (n = 310,000). AID 504832
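Parasite viability was followed by luminescence of a genomically integrated firefly luciferase. Cultures held 0.1% parasitemia at 2% hematocrit (final), incubated under 5% CO2 at 37 C.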
A number is an active result; [ ] = remark or other dose. Unless noted, calls follow the shape of the dose curve; as a rule, active = well fitted inhibition curve with a large enough effect; inconclusive = small, poorly fitted or top-dose-only effect, or another doubt; inactive = no such curve, though single readings can be large or run the other way.

Screening Cc1ccc(OCC(=O)N2CCCCCCC2)cc1 returned LmPK inh inactive, Pf growth 96h inconclusive, Shiga inhibitor inactive, Cycloheximide cs 16 and Pf growth 48h inactive.
Screening COc1cc(C(=O)NCc2nnc(SCC(=O)Nc3nc4ccccc4s3)o2)cc(OC)c1OC returned LmPK inh inactive, Pf growth 96h inconclusive, Shiga inhibitor 45.6, Cycloheximide cs 14.5 and Pf growth 48h inactive.
`COC(=O)c1ccc(NC(=O)CSc2nnnn2C2CCCCC2)cc1` gave LmPK inh inactive, Pf growth 96h inactive, Shiga inhibitor inactive, Cycloheximide cs inactive and Pf growth 48h inactive.
Screening Cc1ccc(/C=N/NC(=O)Nc2ccccc2)o1 returned LmPK inh inactive, Pf growth 96h inconclusive, Shiga inhibitor 100, Cycloheximide cs 54 and Pf growth 48h inactive.
`O=[N+]([O-])c1nn(-c2ccccc2)n(O)c1=NCc1ccc2c(c1)OCO2` gave LmPK inh inactive, Pf growth 96h inconclusive, Shiga inhibitor 54.3, Cycloheximide cs 29.7 and Pf growth 48h inactive.
For CC(=O)N1CC(=O)N(c2ccccc2)C1=O the results were LmPK inh inactive, Pf growth 96h inactive, Shiga inhibitor inactive, Cycloheximide cs inactive and Pf growth 48h inactive.
For Cc1[nH]c2ccccc2c1C(=O)CSc1ccc(Cl)cc1 the results were LmPK inh inactive, Pf growth 96h inconclusive, Shiga inhibitor inactive, Cycloheximide cs inactive and Pf growth 48h inconclusive.
Screening CCn1c(O)c(C=NC2CCCC2)sc1=S returned LmPK inh inactive, Pf growth 96h inactive, Shiga inhibitor inactive and Cycloheximide cs 34.
O=C(O)c1ccc2c(c1)C(=O)N([C@H](Cc1ccc(-c3ccccc3)cc1)C(=O)O)C2=O was read as Pf growth 96h inactive, Shiga inhibitor inactive, Cycloheximide cs inactive and Pf growth 48h inconclusive.
Screening O=C(Nc1ccc([N+](=O)[O-])cc1)N1CCCCC1 returned LmPK inh inactive, Pf growth 96h 8.3µM, Shiga inhibitor inactive, Cycloheximide cs inactive and Pf growth 48h inactive.
`CC(C)c1onc(C(=O)N2CCN(c3ccc(F)cc3)CC2)c1[N+](=O)[O-]` gave LmPK inh inactive, Pf growth 96h inconclusive, Shiga inhibitor inactive, Cycloheximide cs inactive and Pf growth 48h inconclusive.
Fc1cccc(Cn2cc(C(=S)N3CCCCC3)c3ccccc32)c1 was read as LmPK inh inactive, Pf growth 96h inconclusive, Shiga inhibitor inactive, Cycloheximide cs inactive and Pf growth 48h 12µM.
Screening O=C(C[n+]1ccc(Cc2ccccc2)cc1)Nc1ccccc1 returned LmPK inh inactive, Pf growth 96h inconclusive, Shiga inhibitor 39, Cycloheximide cs inactive and Pf growth 48h inactive.
For O=C(Nc1nncs1)c1cccc(S(=O)(=O)N2CCc3ccccc32)c1 the results were LmPK inh inactive, Pf growth 96h inactive, Shiga inhibitor inactive, Cycloheximide cs inactive and Pf growth 48h inactive.
For CCC(=O)N1CCc2cc(Br)cc(S(=O)(=O)N3CCC(C(=O)NC(C)(C)C)CC3)c21 the results were LmPK inh inactive, Pf growth 96h inactive, Shiga inhibitor inactive, Cycloheximide cs inactive and Pf growth 48h inconclusive.
`Nc1nc(C2CC2)c(Sc2sc(N)nc2C2CC2)s1` gave LmPK inh inactive, Pf growth 96h inconclusive, Shiga inhibitor inactive, Cycloheximide cs inactive and Pf growth 48h inactive.
Screening COCCCN(C(=O)CCOc1ccc(C(C)(C)C)cc1)c1c(N)n(Cc2ccccc2)c(=O)[nH]c1=O returned Pf growth 96h inconclusive and Pf growth 48h 13.1µM.
For OCC[C@@H]1C[C@@H](O)[C@H](O)[C@@]2(Cc3ccccc3CCO2)O1 the results were LmPK inh inactive, Pf growth 96h inactive, Shiga inhibitor inactive, Cycloheximide cs inactive and Pf growth 48h inactive.
For S=C1N(c2ccccc2)C(c2ccc(Cl)cc2)N2CCCN12 (configuration not stated) the results were LmPK inh inactive, Pf growth 96h inconclusive, Shiga inhibitor inactive, Cycloheximide cs inactive and Pf growth 48h inactive.
CC(=O)N1CCN(S(=O)(=O)c2cccc(C(=O)Nc3nc4ccccc4[nH]3)c2)CC1 was read as LmPK inh inactive, Pf growth 96h 1.9µM, Shiga inhibitor inactive, Cycloheximide cs inactive and Pf growth 48h inconclusive.
Screening O=S(=O)(Nc1ccc(N2CCOCC2)cc1)c1cccs1 returned LmPK inh inactive, Pf growth 96h inactive, Shiga inhibitor inactive, Cycloheximide cs inactive and Pf growth 48h inactive.
CCc1nc(CNC(=O)C2CCC(=O)N(Cc3ccccc3F)C2)no1 (configuration not stated) was read as LmPK inh inactive, Pf growth 96h inactive, Shiga inhibitor inactive, Cycloheximide cs inactive and Pf growth 48h inconclusive.
`COCCn1c(SCC(=O)Nc2ccc(F)cc2)nc2c([nH]c3ccccc32)c1=O` gave LmPK inh inactive, Pf growth 96h 3.3µM, Shiga inhibitor inactive, Cycloheximide cs inactive and Pf growth 48h inconclusive.
O=C(O)/C=C/C(=O)Nc1ccccc1-c1ccccc1NC(=O)/C=C/C(=O)O was read as LmPK inh inactive, Pf growth 96h inconclusive, Shiga inhibitor inactive, Cycloheximide cs inactive and Pf growth 48h inactive.
CCN1C(=O)[C@@H]2[C@@H](c3ccc(SC4CCCCC4)cc3)N3CCCC[C@@]3(C(=O)OC)[C@@H]2C1=O was read as Pf growth 96h 11.7µM and Pf growth 48h inconclusive.
Fc1ccc(Oc2ncccn2)c(F)c1 was read as LmPK inh inactive, Pf growth 96h inactive, Shiga inhibitor inactive, Cycloheximide cs inactive and Pf growth 48h inactive.
COc1ccc(/C=C(\NC(=O)c2ccc([N+](=O)[O-])cc2)C(=O)NCCCN2CCOCC2)cc1 was read as LmPK inh inactive, Pf growth 96h inconclusive, Shiga inhibitor inactive, Cycloheximide cs inactive and Pf growth 48h inactive.
O=C(NCCOc1ccccc1)c1cncc(Br)c1 was read as LmPK inh inactive, Pf growth 96h inactive, Shiga inhibitor 78 and Cycloheximide cs 45.
`O=S1(=O)C=C(SCCN2CCCCC2)c2ccccc21` gave LmPK inh inactive, Pf growth 96h inactive, Shiga inhibitor 37.0, Cycloheximide cs 25.6 and Pf growth 48h inactive.
O=C(c1ccc2c(c1)N(Cc1ccccc1F)C(=O)c1ccccc1S2(=O)=O)N1CCCC1 was read as LmPK inh inactive, Pf growth 96h inactive, Shiga inhibitor inactive, Cycloheximide cs inactive and Pf growth 48h inconclusive.
For COc1cc2[nH]c(=O)n(CCC(=O)NCCC(C)C)c(=O)c2cc1OC the results were LmPK inh inactive, Shiga inhibitor inactive and Cycloheximide cs inactive.
CCOC(=O)c1c(C)[nH]c(C(=O)COC(=O)CNC(=O)c2ccccc2Cl)c1C was read as LmPK inh inactive, Pf growth 96h inactive, Shiga inhibitor 109, Cycloheximide cs 56 and Pf growth 48h inactive.
COC(=O)c1ccc(S(=O)(=O)NNC(=O)COc2ccc(C)cc2)cc1 was read as LmPK inh inactive, Pf growth 96h 5.2µM, Shiga inhibitor inactive, Cycloheximide cs inactive and Pf growth 48h inactive.
